Assay results reported in PubChem BioAssay.
Active and inactive are the calls of the source.

How the values were obtained:
[1] = test system: Human papillomavirus type 1a protein E7 (residues 44-93); test: small molecules binding HPV E7 44-93 – biochemical, small-molecule microarray, residues 44-93, 635 nm fluorescence, primary screen (AID 1108); conditions: fluorescence 635 nm, higher = more signal;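 note: E7 fragment applied at 1 µg/mL in TBST for 1 h at 4 C; score combines spot fluorescence with its signal to noise ratio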
[2] = hepatitis C replication reporter changes, two-sided – Huh7 cells, luciferase reporter, HCV replication inhibitor project, primary screen (AID 1109); conditions: Huh7 HCV replicon luciferase reporter, 48 h; higher = more signal;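 note: huh7 hepatoma cells harbouring a luciferase neomycin HCV replicon reporter; luciferase luminescence as measure of HCV replicon replication; test concentration not given here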
[3] = biological target: Left-right determination factor 2 (Homo sapiens) (UniProt O00292); test: small molecules binding LEFTY2 protein – biochemical, small-molecule microarray, 635 nm fluorescence scan, primary screen (AID 1110); conditions: higher = more signal
[4] = biological target: Calmodulin-1 (Homo sapiens) (UniProt P0DP23); test: small molecules binding calmodulin-1 with EGTA – biochemical, small-molecule microarray, Cy5-labelled CALM1, profiling panel (AID 1111); conditions: Cy5-CALM1 binding fluorescence, higher = more signal;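 note: labelled calmodulin applied in Tris saline Tween buffer holding calcium plus EGTA and DTT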
[5] = biological target: Calmodulin-1 (Homo sapiens) (UniProt P0DP23); test: small molecules binding Ca-loaded calmodulin-1 – biochemical, small-molecule microarray, Cy5-labelled CALM1, plus calcium, artefact control for SMM control-protein annotation, profiling panel (AID 1112); conditions: Cy5-CALM1 binding fluorescence, higher = more signal;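 note: score merges spot fluorescence with signal to noise from triplicate slides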
[6] = probe aWnt5a binding to arrayed compounds – biochemical, biotinylated probe, 635/667 nm fluorescence, primary screen (AID 1113); conditions: small-molecule microarray, higher = more signal;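 note: score merges 667 nm fluorescence intensity with signal-to-noise per printed feature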
[7] = probe aShh binding to arrayed compounds – biochemical, biotinylated probe, 635/667 nm fluorescence, primary screen (AID 1114); conditions: small-molecule microarray, higher = more signal;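 note: probe is biotin-labelled aShh protein from a stem cell growth factor screen; measures binding of labelled protein to compounds printed on the slide; score merges feature fluorescence at 667 nm with signal-to-noise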
[8] = probe aNog binding to arrayed compounds – biochemical, biotinylated probe, 635/667 nm fluorescence, primary screen (AID 1115); conditions: small-molecule microarray, higher = more signal;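 note: probe is biotinylated aNog protein used at 0.15 µg/mL for 1 h at 4 C; z-score combines 667 nm fluorescence of each spot with its signal to noise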
[9] = biological target: Torsin-1A-interacting protein 1 (Homo sapiens) (UniProt Q5JTV8); test: compound microarray binding of lysate hLAP1 – cell lysate, small-molecule microarray, COS7 lysate, 635/667 nm fluorescence, primary screen (AID 1116); conditions: 635 nm fluorescence, higher = more signal
[10] = biological target: Alpha-bungarotoxin (Bungarus multicinctus) (UniProt P60615); test: compounds binding labelled alpha-BTX control protein – biochemical, small-molecule microarray, Alexa647 label, 635/667 nm fluorescence, artefact control for SMM control protein annotation, profiling panel (AID 1117); conditions: alpha-BTX-A647 binding fluorescence, higher = more signal
Albumin (Bos taurus) = Albumin (Bos taurus) (UniProt P02769); test: compounds binding labelled BSA control protein – biochemical, small-molecule microarray, Alexa647 label, 635/667 nm fluorescence, artefact control for SMM control protein annotation, profiling panel (AID 1118); conditions: BSA-A647 binding, fluorescence 635 nm, higher = more signal;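 note: score merges 667 nm emission intensity and signal-to-noise per printed compound spot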
[11] = probe aXIP binding to arrayed compounds – biochemical, NeuroSMM set, 635/667 nm fluorescence, primary screen (AID 1119); conditions: small-molecule microarray, higher = more signal, called active from +8 up or from −8 down;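 note: probe is the protein aXip251-270 applied at 1 µg/mL to compound-printed slides; binding of probe to printed compounds measured as 667 nm fluorescence plus signal to noise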
[12] = probe aNOTCH3 binding on compound microarray – biochemical, small-molecule microarray, 635/667 nm fluorescence, primary screen (AID 1120); conditions: higher = more signal;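 note: probe is a biotin-tagged antibody raised against NOTCH3 rather than NOTCH3 protein; score merges spot fluorescence near 667 nm with spot signal to noise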
[13] = probe aNOTCH2 binding on compound microarray – biochemical, small-molecule microarray, 635/667 nm fluorescence, primary screen (AID 1121); conditions: higher = more signal;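 note: score merges feature fluorescence read at 667 nm with its signal to noise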
[14] = biological target: Carbonic anhydrase 2 (Homo sapiens) (UniProt P00918); test: compounds binding carbonic anhydrase 2 – biochemical, small-molecule microarray, Alexa647-labelled CAII, profiling panel (AID 1122); conditions: CAII-A647 binding fluorescence, higher = more signal
[15] = COS7 lysate on small-molecule microarray, probe aHis, 635 nm (AID 1123); conditions: COS7 cell lysate, fluorescence, higher = more signal;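 note: z-score combines 667nm fluorescence intensity with signal-to-noise per printed compound spot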
[16] = probe aLAP1 signal on lysate-treated microarray – cell lysate, small-molecule microarray, COS7 lysate, primary screen (AID 1124); conditions: probe aLAP1, fluorescence, higher = more signal;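 note: lysate comes from COS7 cells expressing LAP1 and is applied at 0.3 µg/mL; score merges spot fluorescence near 667 nm with signal-to-noise over triplicate slides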
Sam68 (KHDRBS1) = test: compounds binding KHDRBS1 protein – biochemical, small-molecule microarray, 635 nm fluorescence, primary screen (AID 1125); conditions: higher = more signal;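 note: score merges 667 nm channel intensity with signal to noise over triplicate slides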
[17] = test system: Chordin-like protein 2 (CHRDL2); test: compounds binding chordin-like 2 – biochemical, small-molecule microarray, 635 nm fluorescence, primary screen (AID 1126); conditions: fluorescence 635 nm, higher = more signal;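 note: printed compound slides probed with Chrdl2 protein at 4 µg/mL for 1 h at 4 C; score merges 667 nm emission intensity with signal to noise over three replicate slides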
[18] = biological target: Concanavalin-A (Canavalia ensiformis) (UniProt P02866); test: compounds binding concanavalin A lectin – biochemical, small-molecule microarray, Alexa647 label, 635 nm, artefact control for SMM control protein annotation, primary screen (AID 1127); conditions: ConA-A647 binding fluorescence, higher = more signal;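 note: z combines 667 nm emission intensity with signal-to-noise across three replicate slides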
Chain of Concanavalin-A (Canavalia ensiformis) (P02866 whole entry, looked up): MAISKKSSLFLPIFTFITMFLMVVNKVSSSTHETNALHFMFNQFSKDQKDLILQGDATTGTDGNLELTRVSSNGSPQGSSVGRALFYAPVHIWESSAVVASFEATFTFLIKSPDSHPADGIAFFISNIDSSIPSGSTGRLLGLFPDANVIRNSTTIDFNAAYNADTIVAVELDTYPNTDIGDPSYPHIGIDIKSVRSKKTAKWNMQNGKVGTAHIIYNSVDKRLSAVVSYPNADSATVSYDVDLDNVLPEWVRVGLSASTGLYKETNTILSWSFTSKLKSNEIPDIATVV

Chain of Left-right determination factor 2 (Homo sapiens) (O00292 whole entry, looked up): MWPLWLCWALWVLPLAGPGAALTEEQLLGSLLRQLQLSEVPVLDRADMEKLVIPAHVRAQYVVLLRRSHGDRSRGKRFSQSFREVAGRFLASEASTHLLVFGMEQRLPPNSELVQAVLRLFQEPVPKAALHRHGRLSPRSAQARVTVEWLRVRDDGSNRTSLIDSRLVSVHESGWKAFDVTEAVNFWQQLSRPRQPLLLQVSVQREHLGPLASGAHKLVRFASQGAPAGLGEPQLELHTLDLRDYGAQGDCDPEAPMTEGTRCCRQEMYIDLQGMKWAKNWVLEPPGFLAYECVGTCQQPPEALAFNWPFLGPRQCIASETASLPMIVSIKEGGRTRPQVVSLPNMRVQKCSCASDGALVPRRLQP
Chain of Albumin (Bos taurus) (P02769 whole entry, looked up): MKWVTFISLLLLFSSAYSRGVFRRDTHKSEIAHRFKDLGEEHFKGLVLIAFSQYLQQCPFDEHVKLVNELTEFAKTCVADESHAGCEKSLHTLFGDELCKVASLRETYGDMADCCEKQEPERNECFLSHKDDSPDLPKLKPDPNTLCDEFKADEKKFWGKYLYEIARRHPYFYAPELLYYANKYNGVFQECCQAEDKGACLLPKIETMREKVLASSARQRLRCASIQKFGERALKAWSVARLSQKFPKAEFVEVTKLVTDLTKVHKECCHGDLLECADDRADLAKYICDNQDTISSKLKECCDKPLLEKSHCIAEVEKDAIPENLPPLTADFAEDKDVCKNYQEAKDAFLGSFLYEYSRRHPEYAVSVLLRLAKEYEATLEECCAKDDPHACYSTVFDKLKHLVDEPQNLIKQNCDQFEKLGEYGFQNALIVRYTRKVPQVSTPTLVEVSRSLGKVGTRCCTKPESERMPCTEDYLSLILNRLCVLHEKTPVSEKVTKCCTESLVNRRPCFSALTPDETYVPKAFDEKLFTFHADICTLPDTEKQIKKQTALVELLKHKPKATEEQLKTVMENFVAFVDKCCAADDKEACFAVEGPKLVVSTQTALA
Chain of Torsin-1A-interacting protein 1 (Homo sapiens) (Q5JTV8 whole entry, looked up): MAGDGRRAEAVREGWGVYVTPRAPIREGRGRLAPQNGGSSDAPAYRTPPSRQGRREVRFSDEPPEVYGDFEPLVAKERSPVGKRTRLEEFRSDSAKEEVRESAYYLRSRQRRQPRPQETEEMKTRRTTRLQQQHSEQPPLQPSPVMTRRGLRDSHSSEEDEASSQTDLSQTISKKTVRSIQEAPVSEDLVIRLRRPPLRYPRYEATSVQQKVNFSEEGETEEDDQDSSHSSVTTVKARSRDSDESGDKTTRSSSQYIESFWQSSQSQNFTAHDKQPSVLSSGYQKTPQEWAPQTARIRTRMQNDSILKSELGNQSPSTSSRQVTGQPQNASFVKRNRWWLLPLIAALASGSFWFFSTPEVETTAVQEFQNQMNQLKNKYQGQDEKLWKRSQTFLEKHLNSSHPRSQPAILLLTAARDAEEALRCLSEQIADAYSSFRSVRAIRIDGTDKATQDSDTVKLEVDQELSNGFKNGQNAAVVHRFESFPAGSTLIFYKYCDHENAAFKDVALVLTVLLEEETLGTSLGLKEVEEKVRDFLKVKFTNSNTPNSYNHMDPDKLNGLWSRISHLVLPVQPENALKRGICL
Chain of Alpha-bungarotoxin (Bungarus multicinctus) (P60615 whole entry, looked up): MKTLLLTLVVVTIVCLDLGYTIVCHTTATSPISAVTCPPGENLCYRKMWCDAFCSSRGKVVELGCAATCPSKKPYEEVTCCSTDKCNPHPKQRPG

Structure (SMILES) | composite z-score [1] | z-score [2] | composite z-score [3] | composite z-score [4] | composite z-score [5] | composite z-score [6] | composite z-score [7] | composite z-score [8] | composite z-score [9] | composite z-score [10] | composite z-score (Albumin (Bos taurus)) | composite Z-score [11] | composite z-score [12] | composite z-score [13] | composite z-score [14] | composite z-score [15] | composite z-score [16] | composite z-score (Sam68 (KHDRBS1)) | composite z-score [17] | composite z-score [18]
COC(=O)[C@@]1(Cc2ccc(OC)cc2)[C@H]2c3cc(C(=O)N4CCCC4)n(Cc4cc(F)c(F)c(F)c4)c3C[C@H]2CN1C(=O)c1ccccc1 | 1.37 | 0.323 | 0.342 | 2.69 | 1.59 | 1.11 | 2.22 | 1.07 | 1.52 | 2.06 | 1.04 | 0.188 (inactive) | 1.69 | 0.882 | 0.765 | 3.06 | 1 | 1.3 | -0.593 | 1.21
O=C1[C@H]2[C@H]3[C@H](O)[C@H](O)CC(=NOCc4ccccc4)[C@H]3CC[C@H]2C(=O)N1C[C@@H]1CCCO1 | 0.536 | 0.188 | 0.873 | 0.0951 | -0.223 | -0.0685 | -0.138 | 0.0715 | 0.278 | 0.0902 | 0.5 | 0.324 (inactive) | 0.132 | -0.12 | 0.432 | 0.469 | 0.491 | 0.232 | 0.312 | 0.652
CCOC(=O)NN=C1C[C@@H](O)[C@@H](O)[C@@H]2[C@@H]3C(=O)N(C4CCCCC4)C(=O)[C@@H]3CC[C@H]12 | 0.0361 | -0.314 | 0.511 | -0.101 | -0.469 | -0.128 | 0.199 | -0.245 | 0.217 | -0.177 | 0.801 | -0.0662 (inactive) | 0.0242 | -0.037 | -0.0418 | 0.387 | 0.16 | 0.458 | 0.0341 | 0.357
COC(=O)[C@@H]1CCCN1C(=O)[C@@H](C)CO | 0.946 | 0.868 | 0.344 | 0.49 | 0.0051 | -0.0566 | -0.2 | 0.141 | 0.451 | 1.13 | 0.448 | -0.505 (inactive) | 0.0042 | -0.16 | 0.192 | 0.84 | -0.436 | 0.95 | 0.584 | 0.873
COC(=O)c1c(CC[C@@H](CO)NC(=O)N[C@H](Cc2ccccc2)Cn2cc(-c3ccccc3N)nn2)oc(C(C)=O)c1C(=O)OC | 0.734 | -1.35 | -0.104 | -0.0936 | -0.656 | -0.001 | 0.0326 | 1.12 | 1.54 | 0.57 | 0.484 | -0.202 (inactive) | 0.237 | 0.115 | 0.0874 | 1.31 | 0.481 | 0.938 | 0.509 | -0.0831
COc1ccc(O[C@H]2C=C[C@@H](c3ccccc3)O[C@@H]2COC(=O)CCC(C)=NOCC[C@@H]2C=C[C@H](OC(C)=O)[C@@H](COC(C)=O)O2)cc1 | -0.119 | -1.1 | 0.347 | -1.02 | -1.27 | 0.0495 | 0.199 | 0.0301 | 0.781 | -0.0704 | -0.598 | 0.806 (inactive) | 0.297 | -0.0028 | 0.654 | 0.938 | 0.203 | -0.23 | -0.0022 | -0.997
Cc1ccc(F)cc1S(=O)(=O)N[C@@H]1CCN(Cc2ccc(CC(C)C)cc2)C1 | 0.135 | -3.88 | -0.185 | -0.793 | -0.328 | -0.23 | -0.138 | -0.272 | 0.464 | 0.0331 | 0.118 | -0.316 (inactive) | -0.249 | -0.208 | 0.013 | 0.193 | 0.172 | 0.499 | 0.266 | -1.47
COc1ccc(O[C@H]2C=C[C@@H](c3ccccc3)O[C@@H]2COC(=O)N2CCCCC2)cc1 | -0.57 | -1.34 | -0.0284 | -0.781 | -1.33 | -0.0512 | -0.0146 | -0.267 | 0.323 | -0.195 | -0.725 | 0.0229 (inactive) | -0.131 | -0.111 | -0.29 | -0.482 | 0.0033 | -0.907 | 0.387 | -0.578
CC(CCC(=O)OC[C@H]1O[C@H](C#Cc2ccccc2)C=C[C@@H]1Oc1ccc(C)cc1)=NO[C@@H](C)c1cn([C@H](CO)Cc2ccccc2)nn1 | 0.507 | -1.97 | 0.381 | -0.329 | -0.385 | -0.152 | 0.108 | -0.12 | -0.0538 | 1.76 | 0.0449 | -0.684 (inactive) | 0.0026 | -0.0907 | -0.122 | -0.053 | -0.592 | 0.297 | 0.145 | 0.27
CO[C@@H]1COC(=O)CC=C[C@@H](C)[C@@H]2C=C[C@H](O)[C@@H](COC(=O)[C@H](C)NC(=O)CC=C[C@H]1C)O2 | -1.68 | -2.12 | 0.433 | -1.52 | -1.99 | -0.103 | -0.0035 | -0.466 | -0.0424 | 0.304 | -0.107 | 0.581 (inactive) | -0.0328 | -0.164 | -0.455 | -1 | 1.27 | 0.249 | 1.54 | -0.016
CCOC(=O)[C@H](CC(C)C)NC(=O)CCC1CC(OC(=O)NCCc2ccc(F)cc2)CC2(CCCC(COC(=O)NCc3ccccc3)O2)O1 (stereo not given in full) | 1.37 | -1.76 | 1.16 | 0.0292 | -0.008 | -0.113 | -0.214 | -0.183 | 0.575 | 0.287 | 0.173 | -0.0657 (inactive) | 0.257 | -0.131 | 0.274 | 1.27 | 0.362 | 1.14 | 0.623 | 0.754
COc1ccc(-c2nc3c(c4c2C[C@H](C)OC4)CN(CCC(C)C)CC3)cc1 | 1.35 | -0.257 | 0.6 | 0.518 | 0.038 | -0.0239 | 0.123 | -0.131 | 0.269 | 0.615 | 0.556 | 0.292 (inactive) | -0.166 | -0.0167 | 0.441 | 0.455 | -0.177 | 1.23 | 0.348 | 0.928
